# Results reported in PubChem BioAssay (NCATS).
# A number with no mark means an inactive call. Inconclusive results are not listed. Calls of active or inactive are those of the source. Unless noted, the call rests on the fitted dose curve.
# How the values were obtained:
# [1] = Cell Viability - BJ (AID 421); details: BJ fibroblast viability, qHTS;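 further: potency means the concentration at half of the fitted maximal effect; cells exposed to compound for 40 hours at 37 °C before readout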
# Method in brief: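 Luminescent ATP signal (CellTiter-Glo, 20 min at room temperature) served as the read-out of viable BJ cells after 40 hours of compound treatment. Responses were scaled between DMSO and 100 uM tamoxifen, and AC50 values were obtained by Hill modeling.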
# [2] = Cell Viability - Hek293 (AID 427;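 active means compounds whose dose-response curve shows a full or clear partial loss of cell viability, called from curve shape rather than a numeric limit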;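 further: potency means the concentration at half of the fitted maximal effect; cells exposed to compound for 40 hours at 37 °C before reading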); details: qHTS
# Method in brief: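 Luminescent ATP read-out (CellTiter-Glo, 20 min RT) after 40 hr compound exposure at 37 °C in complete medium. Signal normalized to DMSO (basal) and 100 uM tamoxifen (100% inhibition); concentration-response fitted with the standard Hill equation to give AC50.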
# [3] = Cell Viability - HepG2 (AID 433); details: qHTS;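 further: potency means the concentration at half of the fitted maximal effect; potency for ATP loss meaning cytotoxicity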
# Method in brief: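 HepG2 hepatocellular carcinoma cells (1500/well) were treated with compounds for 40 h at 37 °C in complete medium; intracellular ATP was read by CellTiter-Glo luminescence. Data were normalized to DMSO and 100 uM tamoxifen, and AC50 came from Hill fits.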
# [4] = Cell Viability - MRC5 (AID 434); details: MRC5 lung fibroblast viability, qHTS;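 further: potency means the concentration at half of the fitted maximal effect; potency reflects cytotoxicity seen as loss of intracellular ATP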
# Method in brief: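 Decrease in intracellular ATP, quantified by luciferase light output, reflects compound toxicity toward MRC5 cells exposed for 40 hr in complete culture medium. Concentration-response curves, scaled between DMSO and 100 uM tamoxifen, gave AC50 values.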
# [5] = Cell Viability - SK-N-SH (AID 435); details: SK-N-SH neuroblastoma cell viability qHTS;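 further: potency means the concentration at half of the fitted maximal effect; compound exposure lasted 40 h at 37 °C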
# Method in brief: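 SK-N-SH human neuroblastoma cells (1500/well) were exposed to compounds in complete medium for 40 h at 37 °C, and intracellular ATP was then measured by CellTiter-Glo luminescence. AC50 was taken from Hill fits, normalized to DMSO and 100 uM tamoxifen.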
# [6] = AP1 Signaling Pathway (AID 357; active means well fitted curve in either direction with a large enough effect, not every such curve was filed as active;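 further: ME-180 reporter cells stimulated with EGF at its EC50 level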); details: ME-180 (cervical carcinoma) AP-1-bla reporter, EGF-induced, beta-lactamase ratio, 5 h; series mostly up to 17.2 µM
# Method in brief: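 A ratiometric CCF4 readout (405 nm excitation; 460 and 530 nm emission) quantified AP-1-driven beta-lactamase in ME-180 cells after 5 h with compound and EC50 EGF; AC50 values were derived for activators and inhibitors.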
# [7] = biological target: Cytochrome P450 1A2 (Homo sapiens) (UniProt P05177); experiment: p450-cyp1a2 (AID 410); details: recombinant CYP1A2, luciferin-ME demethylation, luminescence; series mostly up to 25.6 µM; further: potency means the concentration at half of the fitted maximal effect
# Method in brief: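 Read-out is luminescence from luciferin produced by CYP1A2 demethylation of Luciferin-ME (100uM, at Km). Detection reagent stopped the 60 min NADPH-dependent reaction; signals were normalized to 57 uM furafylline.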
# [8] = NFAT Signaling Pathway (AID 444; active means well fitted curve in either direction with a large enough effect, not every such curve was filed as active;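 further: carbachol stimulus at about its EC50 of 1 µM final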); details: Jurkat NFAT-bla M1, carbachol, beta-lactamase ratio, 5 h; series mostly up to 17.2 µM
# Method in brief: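 Jurkat cells carrying an NFAT-driven β-lactamase reporter and co-transfected muscarinic M1 receptor were treated with compound plus carbachol (1 uM final, an EC50 level) for 5 h at 37 °C. CCF4 loading followed for 1 h at RT; 460/530 nm ratio gave %activity.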
# [9] = Cell Viability - Jurkat (AID 426;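 active means dose-dependent loss of cell ATP signal giving a full or clear fitted curve, ranked by lower potency value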;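 further: potency means the concentration at half of the fitted maximal effect; cells exposed to compound for 40 hours at 37 °C before ATP read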); details: qHTS
# Method in brief: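 Cytotoxicity was scored as loss of cellular ATP, measured by luciferase-based luminescence, in Jurkat clone E6-1 cells after 40 h compound treatment; tamoxifen and doxorubicin served as positive controls.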
# [10] = biological target: Lysosomal acid glucosylceramidase (Homo sapiens) (UniProt P04062); experiment: Glucocerebrosidase-p2 (AID 348; in the data active means potency below about 10 µM; further: potency means the concentration at half of the fitted maximal effect); details: purified GBA, blue fluorogenic substrate, 40 min
# Method in brief: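 Normal human glucocerebrosidase (0.2 nM) with blue fluorogenic substrate (80 uM final) in citrate/phosphate pH 5.9 with 10mM sodium taurocholate, 0.01% tween-20; 40 min RT, NaOH/glycine stop; fluorescence Ex 365/Em 440; AC50 from a titration from 0.6 nM upwards.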
# Cytochrome P450 1A2 (Homo sapiens), sequence (P05177 whole entry, looked up): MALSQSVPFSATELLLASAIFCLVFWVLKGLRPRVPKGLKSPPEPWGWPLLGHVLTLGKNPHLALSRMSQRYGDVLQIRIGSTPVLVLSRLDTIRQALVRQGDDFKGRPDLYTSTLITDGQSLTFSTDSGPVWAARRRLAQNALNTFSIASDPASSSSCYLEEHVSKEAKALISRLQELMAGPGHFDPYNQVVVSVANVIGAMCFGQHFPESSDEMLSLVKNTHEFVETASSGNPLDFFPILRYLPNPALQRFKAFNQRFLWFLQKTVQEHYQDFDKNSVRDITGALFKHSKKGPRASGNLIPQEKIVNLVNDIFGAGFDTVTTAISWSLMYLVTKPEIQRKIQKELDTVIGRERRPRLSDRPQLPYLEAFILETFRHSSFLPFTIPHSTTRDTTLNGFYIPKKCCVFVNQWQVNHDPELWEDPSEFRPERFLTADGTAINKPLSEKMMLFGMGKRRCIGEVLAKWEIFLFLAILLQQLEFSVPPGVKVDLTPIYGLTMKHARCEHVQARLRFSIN
# Lysosomal acid glucosylceramidase (Homo sapiens), sequence (P04062 whole entry, looked up): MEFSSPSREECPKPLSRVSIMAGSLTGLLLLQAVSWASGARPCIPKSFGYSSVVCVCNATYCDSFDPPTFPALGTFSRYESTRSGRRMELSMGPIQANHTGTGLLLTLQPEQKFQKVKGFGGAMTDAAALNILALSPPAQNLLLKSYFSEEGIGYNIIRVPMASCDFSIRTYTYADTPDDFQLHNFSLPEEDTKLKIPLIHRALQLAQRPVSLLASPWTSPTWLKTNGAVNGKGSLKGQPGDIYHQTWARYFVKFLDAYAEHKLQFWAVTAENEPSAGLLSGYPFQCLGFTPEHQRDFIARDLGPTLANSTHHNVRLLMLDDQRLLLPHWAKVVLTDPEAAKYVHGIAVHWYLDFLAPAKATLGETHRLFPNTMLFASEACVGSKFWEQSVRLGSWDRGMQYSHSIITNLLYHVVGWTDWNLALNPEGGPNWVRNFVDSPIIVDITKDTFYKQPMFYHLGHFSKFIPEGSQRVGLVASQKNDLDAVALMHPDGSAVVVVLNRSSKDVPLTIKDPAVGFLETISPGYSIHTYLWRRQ
compound,measurement,setting,value
Nc1ccccc1N,Potency,[1],> 92 µM
same,Potency,[2],> 92 µM
same,Potency,[3],> 92 µM
same,Potency,[4],> 92 µM
same,Potency,[5],> 92 µM
COc1ccc2c(OC)c3ccoc3nc2c1OC,outcome,[6],inactive
same,Potency,[7],79.4 nM (active)
same,outcome,[8],inactive
O=C1NC(=O)C(c2cn(-c3ccccc3)nc2-c2ccc(F)cc2)N1 (configuration not stated),outcome,[6],inactive
same,outcome,[8],inactive
Cc1ccc(N)cc1O,Potency,[1],> 92 µM
same,Potency,[9],> 92 µM
same,Potency,[2],> 92 µM
same,Potency,[3],> 92 µM
same,Potency,[4],> 92 µM
same,Potency,[5],> 92 µM
COc1ccc(C[C@H](N)C(=O)N[C@@H]2[C@H](O)[C@H](n3cnc4c(N(C)C)ncnc43)O[C@@H]2CO)cc1,Potency,[7],inactive
Cc1ccccc1CN1C2=NCCN2C(=O)C2=C1CCN(Cc1ccccc1)C2,Potency,[10],> 11.4 µM
same,outcome,[6],inactive
same,Potency,[7],inactive
same,outcome,[8],inactive
CC(=O)O[C@@H]1CC(C)=C2[C@H]1[C@H](C)CC[C@H]2/C=C(\C)C(=O)O,Potency,[1],> 92 µM
same,Potency,[9],> 92 µM
same,Potency,[2],> 92 µM
same,Potency,[3],> 92 µM
same,Potency,[4],> 92 µM
same,Potency,[5],> 92 µM
